The values that follow come from article PMC5540273 (PLoS ONE, 2017).

One assay concerns T1, PCTK1.
T1 construct: gene CDK16

The subject of another assay is T2, PCTK2.
T2 construct: gene CDK17

A further assay relates to T3, PCTK3.
T3 construct: gene CDK18
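Further: kd values determined as follow-up on hits from a single-replicate KINOMEscan panel screen.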

Broadly, the Kd is the equilibrium constant for the complex coming apart. High values mean a looser complex, low ones a tighter complex. Consider `O=C(Nc1n[nH]c2nc(-c3ccco3)c(Br)cc12)C1CCN(Cc2ccccc2)C1.O=C(O)[C@H](O)[C@@H](O)C(=O)O` (stereo not drawn) [SB-742034], for which the dissociation constant Kd in the assay on PCTK1 amounted to 150 nM; in the assay on PCTK2, 240 nM. Turning to `COc1ccc(Nc2nccc(N3CCC(NC(=O)C(C)c4ccc(Cl)cc4)CC3)n2)cc1` (stereo not drawn) [GSK1379812], the dissociation constant (Kd) in the assay on PCTK1 is over 10000 nM. `CC(=O)c1c(C)c2cnc(Nc3ccn(C)n3)nc2n(C2CCCC2)c1=O` gave an equilibrium dissociation constant (Kd) in the assay with PCTK3 of over 10000 nM.

On to `Cc1cnc(N)c(/C=C/c2cncc(C(=O)NCCc3ccc(Cl)cc3Cl)c2)c1.Cl` [GSK190937], for which the Kd with PDGFRA was determined as 39 nM. On the same count and under the same terms, the value for `Cn1cnc2c(N)ncnc21` [SKF-97623] was over 10000 nM. With `CNc1nc(-c2ccc3c(N)n[nH]c3c2)cc(N2C[C@@H](C(=O)Nc3ccccc3)CC[C@H]2C)n1` [GSK2298859], the Kd with PDPK1 amounted to 1.7 nM. Molecule `CC[C@@H]1CO[C@H](C(=O)Nc2ccccc2)CN1c1cc(-c2ccc3c(N)n[nH]c3c2)nc(NC)n1` [GSK2376236] gave a dissociation constant (Kd) in the assay on PDPK1 of 1.7 nM. For the molecule `Cc1nccc(-c2c(-c3ccc(F)cc3)ncn2CCCN2CCOCC2)n1.Cl` [SB-282975], in the assay on PHKG2, the Kd is over 10000 nM.
